Screening results (PubChem)
NLRP3 yeast inh: NALP3 inflammasome inhibitors in reconstituted yeast, primary screen, luminescence, uHTS | Yeast reconstituted NLRP3/ASC/caspase-1, beta-gal luminescence, 24 h | inhibition, % at 10 µM | 330,000 tested, 0.39% active;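 active means inhibition of 50% or more; inactive means inhibition below 50%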;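 further: plate controls were induced DMSO wells for no effect and uninduced yeast grown without galactose for full effect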
tim23-1 inh: growth inhibitors of tim23-1 mutant yeast, primary screen, luminescence, uHTS; 330,000 tested, 1.3% active; inhibition, % at 20 µM; S. cerevisiae tim23-1 growth, BacTiter-Glo luminescence, 24 h;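 active means growth inhibition of the mutant yeast at or above 50%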;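 further: temperature-sensitive mutant grown at 25 °C; plate controls were DMSO-treated mutant yeast for no effect and medium wells lacking yeast for full effect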
TIM10 inh: growth inhibitors of isogenic TIM10 control yeast, primary screen, counter-screen for tim10-1 yeast inhibitor project, luminescence, uHTS; S. cerevisiae TIM10 strain growth, BacTiter-Glo luminescence, 24 h; inhibition, % at 10 µM; 330,000 tested, 1.4% active; AID 463195, 2010;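 active means inhibition of 40% or more at the single tested concentration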;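 further: wild-type TIM10 isogenic control strain grown at permissive 25 °C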
NALP1 yeast inh: NALP1 inflammasome inhibitors in reconstituted yeast, colorimetric, S. cerevisiae, triplicate retest | S. cerevisiae NALP1/ASC/caspase-1 growth, X-gal OD620, 72 h | inhibition, % at 10 µM | 280,000 tested, 0.61% active; in the data active means inhibition mostly above about 24%, no sharp cut-off; inactive means mostly below about 32%
tim10-1 inh: growth inhibitors of tim10-1 mutant yeast, primary screen, luminescence, uHTS; 330,000 tested, 2.2% active; S. cerevisiae tim10-1 ts strain growth, BacTiter-Glo, 24 h; inhibition, % at 20 µM;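 active means inhibition of at least 40%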;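 further: mutant grown at 25 °C; 0% = DMSO wells with yeast and 100% = wells holding no yeast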
PfHsp90 set2: growth inhibition of PfHsp90-expressing yeast, primary screen, antimalarial PfHsp90 inhibitor project, S. cerevisiae, BacTiter-Glo luminescence, single point, set 2. 310,000 tested, 0.32% active. inhibition, % at 9.4 µM. BacTiter-Glo ATP, 48 h; yeast lacking PDR1 and PDR3 efflux regulators;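 active means every replicate shows inhibition above about 80%, whatever the replicate mean, limit read from the data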;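 further: 0% = DMSO neutral controls and 100% = 20 µM radicicol positive controls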
tim10-1 confirm: growth inhibitors of tim10-1 mutant yeast, confirmation, single concentration, luminescence, S. cerevisiae; shares compounds with tim10-1 inh; S. cerevisiae tim10-1 ts strain growth, BacTiter-Glo, 24 h; inhibition, % at 20 µM; 7,400 tested, 56% active; AID 463213, 2010;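 active means inhibition of yeast growth at or above a set limit in either of two repeat tests at 20 µM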;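 further: tim10-1 mutant grown at permissive 25 °C to find synthetic lethal compounds; 0% = DMSO yeast wells and 100% = medium wells without yeast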
An asterisk follows results filed as active; · = no result shown. The list is not random: actives were taken first. Their share in the collection is about 4.1%.

SMILES	NLRP3 yeast inh	tim23-1 inh	TIM10 inh	NALP1 yeast inh	tim10-1 inh	PfHsp90 set2	tim10-1 confirm
O=c1c(-c2nnc(SCc3ccc(Cl)cc3)o2)cccn1Cc1ccccc1	16	38	14	25*	46*	·	19
Cc1ccc(NC(=O)COC(=O)C(CC(C)C)N2C(=O)C3CC=CCC3C2=O)c(C)c1 (centres undefined)	-3	33	14	30	26	4	·
COc1ccccc1OCCC(=O)OCC(=O)NCc1ccc(F)cc1	4	3	-1	·	6	22	·
CN1CCN(S(=O)(=O)c2ccc3ccccc3c2)CC1	19	-2	8	20	-14	2	·
CCCCC(=O)NC(=S)Nc1cccc(Cl)c1N1CCCCC1	-9	9	14	6	24	-43	·
N/C(=N\OC(=O)N1CCOCC1)c1ccccc1	15	13	11	32	-10	24	·
Cc1ccc(C)n1-c1nccc(-c2ccco2)n1	-28	9	-2	-2	7	·	·
Cc1ccc(Cl)cc1N1CCN(C(=O)C2(S(=O)(=O)c3ccc(Cl)cc3)CC2)CC1	9	27	30	14	40*	·	27
O=C(COc1cccnc1[N+](=O)[O-])Nc1ccc(F)cc1	14	-4	-1	·	2	24	·
Cc1ccccc1C(=O)N[C@H](C(=O)OCC(=O)NC1CC1)C(C)C	9	8	10	·	-3	-3	·
CCCN1C(=O)/C(=C/c2ccc(C)s2)SC1=Nc1ccc(OC)cc1	18	-6	6	17	7	7	·
CC(C)Oc1ccc(C2NC(=O)c3ccccc3O2)cc1 (centres undefined)	48	26	-1	-3	20	20	·
Cc1ccc(NC(=O)c2sc3nc(C)nc(N4CCN(c5ccccn5)CC4)c3c2C)c(C)c1	10	33	16	-2	16	29	·
Cc1ccccc1SCC(=O)Nc1cccc(C#N)c1	19	12	11	12	44*	16	18
Cn1ncc(Cl)c1C(=O)Nc1cccc(Cl)c1	17	29	19	-59	47*	·	27
COc1ccccc1C(=O)Nc1nc2cc3c(cc2s1)OCCO3	24	34	-10	-5	43*	-31	18
CCCN(CC(=O)Nc1ccccc1OC)C(=O)c1ccc2[nH]c3c(c2c1)CC(C)CC3 (centres undefined)	-12	43	23	·	41*	-18	30
COc1ccc(/C=N/NC(=O)c2ccc3c(c2)OCCO3)cc1[N+](=O)[O-]	-3	-4	-9	14	-20	-12	·
COc1ccc(S(=O)(=O)N2CCOC23CCN(S(=O)(=O)c2ccc(F)cc2)CC3)cc1	24	45	19	·	47*	-16	31
CCn1cc(C(=O)O)c(=O)c2cnc(N3CCN(C(=S)NC(=O)c4ccc(Cl)cc4)CC3)nc21	4	-4	4	·	-2	·	·
COC(=O)CCC(=O)OC1(C)C(=O)C2=COC(c3ccc(OC)cc3)=CC2=C(Br)C1=O (centres undefined)	21	26	-2	-18	9	·	·
O=C(NCCCc1ccccc1)c1ccc(-n2cncn2)c([N+](=O)[O-])c1	19	7	-1	·	9	·	·
O=C(CSc1nnc(-c2ccccn2)o1)Nc1ccccc1Cl	5	-18	-6	12	-31	20	·
CCOC(=O)C1=C(c2ccccc2)O/C(=C(/C#N)C(F)(F)F)S1	-4	44	40	29	47*	·	39*
O=C(CCN1C(=O)S/C(=C\c2ccccc2)C1=O)N1CCOCC1	-9	2	25	·	52*	-14	31
SMILES	NLRP3 yeast inh	tim23-1 inh	TIM10 inh	NALP1 yeast inh	tim10-1 inh	PfHsp90 set2	tim10-1 confirm
O=C(CN1CCC(n2nnc3cc(F)ccc32)CC1)Nc1ccc2c(c1)CCC2	17	17	14	35	47*	-19	22
O=C(OCC(=O)N1CCCC1)c1c(Cl)ccc(Cl)c1Cl	19	8	4	0	2	-3	·
Cc1c(Br)c([N+](=O)[O-])nn1C(C)C(=O)N1CCCc2ccccc21 (centres undefined)	4	42	30	11	40*	-4	37*
COc1cccc(NC(=O)C2C3CCC4C(CCC32)C4(Cl)Cl)c1 (centres undefined)	1	11	2	26	42*	-71	29
O=C1/C(=C/c2ccc([N+](=O)[O-])cc2)C=C(c2ccccc2)N1c1ccc(O)cc1	9	1	18	17	41*	-9	37*
CC(=O)C(C(c1ccccc1)c1c[nH]c2ccccc12)[N+](=O)[O-] (centres undefined)	-12	37	36	1	38	19	·
COc1ccc(N2CCC(CNC(=O)Nc3ccccc3)C2)cc1 (centres undefined)	14	24	14	6	41*	-6	33*
O=P(O)(Cc1ccccc1)Cc1ccccc1	17	0	-6	17	-12	-1	·
O=C1/C(=C/c2ccccc2Cl)SC(=S)N1CCC(=O)N1CCCCC1CCO (centres undefined)	11	49	29	16	46*	-3	28
COc1ccc(CCNC(=O)CCc2nc3sc4c(c3c(=O)[nH]2)CCCC4)cc1	14	-9	2	22	97*	12	-7
O=c1nc(/C=C/c2ccc(O)c(O)c2)oc2ccccc12	·	·	·	-5	·	7	·
Cc1ccc(C(=O)N/C(=C\c2ccco2)C(=O)N2CCCCC2)cc1	14	31	6	8	4	-17	·
COc1ccccc1CCC(=O)OCC(=O)Nc1ccc2[nH]c(=O)[nH]c2c1	15	-3	2	·	-9	·	·
CCCn1nc([N+](=O)[O-])c(C(C#N)c2nc3ccccc3o2)c(Cl)c1=O (centres undefined)	28	42	30	-8	48*	3	36*
CC(=O)NC(=S)Nc1ccccc1N1CCCCC1	-43	25	26	-3	43*	-22	18
CCOc1ccccc1C=NNC(=O)C(=O)NN=Cc1ccccc1OCC	·	·	·	·	·	-1	·
